# Bioassay records: PubChem BioAssay, National Center for Advancing Translational Sciences (NCATS)
# A selection: hits, their analogues and other compounds. The true share with any hit is near 2.6%.
# KCNH2 WT inh: qHTS for Inhibitors of KCHN2 3.1: Wildtype qHTS. U2OS, BacMam KCNH2, thallium flux FluxOr; stronger effect = lower value. activity change, % at 1.84 µM. 0.37% of 340,000 active;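 active = maximum activity change below -70%; inconclusive = maximum activity change between -70% and -50%; inactive = maximum activity change above -50%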; also: % is scaled to controls: 0 for no effect and ±100 for the full control effect
#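 U2OS cells transduced with wild-type KCNH2 virus are loaded with FluxOr dye for 45 min, and thallium flux is measured in kinetic reads before and after stimulation buffer. Rate constants are normalized to DMSO controls.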
# TRPV1 potentiator: HTS Assay for Compounds that Act as Potentiators of the Vanilloid Receptor 1; Transient receptor potential cation channel subfamily V member 1 (Homo sapiens), Q8NER1; TRPV1-expressing cells, Fluo-8 calcium influx, capsaicin EC20 potentiation; potentiation, % at 8.33 µM; 0.02% of 320,000 active; AID 540277, 2011; in the data active = potentiation above about 80%; inconclusive = between about 30% and that limit; also: 0% is about no effect
#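 TRPV1-expressing cells were cultured overnight at 35.5C and loaded with Fluo-8 calcium dye for 40 to 90 min at room temperature. After a 10 s baseline, compound was added and calcium influx was read kinetically for 3 min (ex 480/em 520 nm).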
# ClpP mod: qHTS Assay for Activators of ClpP; purified B. subtilis ClpP, FRET peptide cleavage, 20 min; Potency, µM (top dose mostly 57.5 µM), without a hit: at the highest dose activity change, negative = active; 1.9% of 340,000 active; AID 651965, 2013; active = well fitted falling curve with a large enough effect; inconclusive = small, poorly fitted or top-dose-only effect; inactive = no such curve, though single readings can be large or run the other way; also: potency is read from the fitted curve at half-maximal effect; the source files actives as falling curves though it sought activators and does not explain the sign; nearly all actives have a fitted effect of over 65% in size
#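 Purified B. subtilis ClpP, 10 microg/mL final in Tris/HCl pH8 with KCl, BSA, glycerol and Tween-20, cleaved an Abz/nitrotyrosine-quenched decapeptide. Fluorescence (ex 320, em 430) was read at 0 and 20 min at room temperature. Delta was normalized to 5.8 microM ADEP and DMSO/no-enzyme controls.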
# p53 reactivation: qHTS assay for re-activators of p53 using a Luc reporter. H1299 p53-A138V BP100-luciferase reporter, luminescence, 24 h. Potency, µM (series often up to 92.2 µM), inactives show at the top dose activity change, positive = activation, actives largely listed as activators. 0.063% of 320,000 active. AID 504706, 2011; active = well fitted activation curve with a large enough effect; inconclusive = small, poorly fitted or top-dose-only effect; inactive = no such curve, though single readings can be large or run the other way; also: potency is read from the fitted curve at half-maximal effect; % of control where 0% means no effect; nearly all actives have a fitted effect of over 45% in size
#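 H1299 (p53-null), stable ts p53-A138V + BP100-Luc; 1000 cells/well, Opti-MEM/10% FBS; cpd 4 pt, 1:5; 24 h, 37 deg C, 5% CO2; detection reagent 10 min RT; luminescence.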
# KCNH2 3.1 inh: qHTS for Inhibitors of KCHN2 3.1: Mutant qHTS | U2OS KCNH2 3.1, thallium flux FluxOr; stronger effect = lower value | activity change, % (tested at about 1.8 µM) | 0.95% of 340,000 active;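 active = maximum activity change below -70%; inconclusive = maximum activity change from -70% to -50%; inactive = maximum activity change above -50%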;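 also: thallium influx rate constant from kinetic fluorescence after stimulation buffer; % is scaled to controls: 0 for no effect and ±100 for the full control effect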
#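 Thallium flux read-out: FluxOr dye with Red40 quencher in HBSS/HEPES, 45 min at RT. Rate constants from kinetic reads were normalized to positive and negative DMSO controls. Cells: U2OS virally expressing the 3.1 isoform.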
# TRPV1 ag: HTS Assay for Compounds that Act as Agonists of the Vanilloid Receptor 1; TRPV1-expressing cells, Fluo-8 calcium influx, agonist mode; activation, % at 8.33 µM; 0.19% of 320,000 active; AID 540275, 2011; Transient receptor potential cation channel subfamily V member 1 (Homo sapiens), Q8NER1; in the data active = activation above about 80%; inconclusive = between about 30% and that limit; also: 0% is about no effect
#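 TRPV1-expressing cells were cultured overnight at 35.5C and loaded with Fluo-8 calcium dye for 40 to 90 min at room temperature. After a 10 s baseline, compound was added and calcium influx was read kinetically for 3 min (ex 480/em 520 nm).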
# * hit, by the source's call; i = inactive; ? = inconclusive; nt = no result shown.
SMILES,KCNH2 WT inh,TRPV1 potentiator,ClpP mod,p53 reactivation,KCNH2 3.1 inh,TRPV1 ag
O=C(O)COc1ccc(NC(=O)c2ccc3c(c2)C(=O)N(C2CCCCC2)C3=O)cc1,-12,-7,-6%,-5%,10,1
Cc1cc(C)c2oc(C(=O)Nc3ccc(S(=O)(=O)Nc4ncccn4)cc3)cc(=O)c2c1,nt,nt,1%,nt,nt,nt
Cn1cc(C2NC(=O)c3ccccc3N2)c2ccccc21 (configuration not stated),4,nt,28µM*,nt,1,nt
Ic1ccc(Nc2nc(NCCN3CCOCC3)nc(N3CCOCC3)n2)cc1,nt,nt,1%,nt,nt,nt
CCOc1ccc(C(=O)NC(=S)Nc2ccc(N3CCC(C)CC3)cc2)cc1[N+](=O)[O-],4,9,-1%,9%,-29,0
C=Nc1ccc(/C=C/c2ccnc3ccccc23)cc1,nt,nt,0%,nt,nt,nt
CN(C(=O)COC(=O)CCCN1C(=O)c2cccc3cccc(c23)C1=O)C1CCS(=O)(=O)C1 (configuration not stated),5,-6,nt,-4%,13,6
CCOc1ccc(CN2CCN(Cc3cccn3-c3ncccn3)CC2CCO)cc1 (configuration not stated),?,5,nt,-2%,-111*,-7
CCCCc1nc(NCCNC(=O)c2ccccc2)c(C#N)c2c1CSC(C)(C)C2,5,-9,28µM*,-1%,-7,?
COc1ccc(Oc2coc3cc(OC(=O)/C=C/c4ccc(F)cc4)ccc3c2=O)cc1,-6,0,0%,7%,-15,1
C[C@H](CO)N1C[C@H](C)[C@@H](CN(C)S(C)(=O)=O)Oc2c(NC(=O)Nc3ccc4c(c3)OCO4)cccc2C1=O,0,nt,?,8%,-2,nt
O=C1CSC(c2nn(-c3ccccc3)cc2-c2cc3ccccc3oc2=O)N1Cc1ccco1 (configuration not stated),21,0,35µM*,-6%,-42,16
C[N+]1(CC(=O)c2ccccc2)CCc2ccccc2C1 (configuration not stated),nt,nt,0%,nt,nt,nt
COc1ccc2[nH]c(=O)c(CN(Cc3cccnc3)C(=O)Nc3ccccc3)cc2c1,5,-3,32µM*,-7%,-1,0
CCOC(=O)c1cc2c(=O)n3ccccc3nc2n(Cc2ccco2)c1=NC(=O)c1ccccc1Br,nt,nt,4%,nt,nt,nt
CCNC(=O)CN1C(=O)NC2(CCOc3ccccc32)C1=O (configuration not stated),-5,-2,nt,8%,-7,1
CC1=C(C(=O)N(C)C)CC(CC(=O)NC(c2ccccc2)c2ccccc2)C(=O)N1CCC1=CCCCC1 (configuration not stated),1,nt,1%,nt,1,nt
Cc1nn(CC(=O)Nc2cccc(C(F)(F)F)c2)c(=O)c2nn(-c3ccccc3)c(C)c12,nt,nt,-6%,nt,nt,nt
COCc1cc(C)n(CC(=O)NC(C)c2ccccc2)c(=O)c1C#N (configuration not stated),-8,-1,16µM*,-4%,9,0
CNC(=O)CSc1nnc(-c2ccco2)n1-c1cc(C)ccc1C,-140*,0,0%,nt,0,1
C[C@H](CO)N1C[C@H](C)[C@@H](CN(C)S(=O)(=O)c2ccccc2)Oc2c(NC(=O)NC3CCCCC3)cccc2C1=O,-10,nt,-3%,-4%,-166*,nt
COc1ccccc1NC(=O)CCCNC(=O)Cn1cnc2sc(C)c(C)c2c1=O,9,1,28µM*,0%,2,0
COc1ccc(OCc2ccc(-c3nc(C#N)c(N4CCN(C)CC4)o3)o2)cc1,nt,nt,28µM*,nt,nt,nt
CCOC(=O)C1=CCC(c2ccc(C#N)cc2)N(S(=O)(=O)c2ccc(C)cc2)C1 (configuration not stated),nt,nt,0%,nt,nt,nt
CCc1cccc(C)c1NC(=O)C1CN(S(=O)(=O)c2ccccc2)CCN1S(=O)(=O)c1ccccc1 (configuration not stated),-17,-8,25µM*,-1%,-7,-1
SMILES,KCNH2 WT inh,TRPV1 potentiator,ClpP mod,p53 reactivation,KCNH2 3.1 inh,TRPV1 ag
CC(C)Cc1nnc(NC(=O)CCc2c[nH]c3ccccc23)s1,-2,9,0%,2%,20,-2
CC[N+]1(CC(=O)c2cccs2)CCCCC1,nt,nt,1%,nt,nt,nt
O=C(NC1CCCCCC1)c1c(O)c2ccccc2[nH]c1=O,-18,0,-7%,11%,-16,-1
CCC(=O)Nc1ccc2c(c1)C(=O)N(C)C2=O,-15,-1,28µM*,-2%,-2,-6
Cc1cc2nn(-c3ccc(F)cc3)nc2cc1NC(=O)c1cccc([N+](=O)[O-])c1C,nt,nt,-3%,nt,nt,nt
O=C(CC1CC2CCC1C2)N1CCN(S(=O)(=O)c2ccc(C(F)(F)F)cc2)CC1 (configuration not stated),28,nt,-1%,nt,?,nt
COC(=O)Cc1ccc2sc(-c3ccccc3)nc2c1,0,-16,28µM*,?,2,2
CCOC(=O)c1cc2c(=O)n3ccccc3nc2n(CC(C)C)c1=NC(=O)c1ccco1,-23,3,7.1µM*,-1%,-6,6
COc1ccc(-c2nc3ccccc3[nH]2)cc1,-6,-6,25µM*,8%,2,27
CC(C)(C)CN1CCC(n2nccc2NC(=O)c2ccccc2Cl)CC1,15,10,1%,21%,7,-2
Cc1ccccc1NC(=O)N(O)C1(C#N)CCCCC1,-14,nt,32µM*,nt,6,nt
CN(C)c1ccc(C=O)c(F)c1,nt,nt,-4%,nt,nt,nt
Cc1c(Cl)cccc1NC(=S)N1CCN(C(=O)C2CCCO2)CC1 (configuration not stated),8,-6,28µM*,-6%,-8,0
Cc1cccc(OC(C)C(=O)Nc2ccc(S(=O)(=O)N3CCCC3)cc2)c1 (configuration not stated),-11,-9,0%,-10%,-188*,?
O=c1c2c3c(sc2ncn1/N=C/c1cccnc1)CCCC3,9,-8,nt,-4%,-77*,19
Cc1ccc(-c2cc(C(=O)N3CCc4ccccc4C3)[nH]n2)cc1C,-17,-6,-3%,7%,21,?
COCCNC(=O)C(c1ccccc1)N(C(=O)Cn1nnc2ccccc21)c1cccnc1 (configuration not stated),-197*,1,1%,-2%,-26,-7
CC(=O)N(C)/C=C1\Sc2ccccc2C1=O,6,-11,-13%,9%,-8,-1
CN1CCN(C(=O)C(=O)Nc2c3c(nn2-c2ccc(Cl)cc2)CSC3)CC1,nt,nt,-2%,nt,nt,nt
CC(=O)N1CCC2(CC1)CC(=O)c1cc(OCC(=O)N3CCCC3)ccc1O2,-10,5,4%,5%,5,-4
COCCn1c(SCC(=O)c2ccc(C)cc2C)nc2cc(C(=O)NC3CCCC3)ccc2c1=O,nt,nt,-1%,nt,nt,nt
CCc1ccc(C(C)NC(=S)NCc2ccc(F)cc2)cc1 (configuration not stated),-13,-1,-3%,4%,9,?
